Reference: article PMC7862700, “An all-to-all approach to the identification of sequence-specific readers for epigenetic DNA modifications on cytosine”

Assays:
Test in all cases: DAPPL (digital affinity profiling via proximity ligation, sequencing); 10 mM Tris-HCl pH 7.5, 50 mM NaCl, 1 mM DTT, 4% glycerol, room temperature, 30 min; GST-TFs on glutathione beads, 16-mer random dsDNA library, 0.1% formaldehyde crosslink after washing; high values mean tight binding
Details in all cases: protein: recombinant; tags: N-terminal GST; dsDNA, one strand shown
FLI1 = molecular target: T1, FLI1 (Homo sapiens, UniProt Q01543 1-452)
T1 sequence: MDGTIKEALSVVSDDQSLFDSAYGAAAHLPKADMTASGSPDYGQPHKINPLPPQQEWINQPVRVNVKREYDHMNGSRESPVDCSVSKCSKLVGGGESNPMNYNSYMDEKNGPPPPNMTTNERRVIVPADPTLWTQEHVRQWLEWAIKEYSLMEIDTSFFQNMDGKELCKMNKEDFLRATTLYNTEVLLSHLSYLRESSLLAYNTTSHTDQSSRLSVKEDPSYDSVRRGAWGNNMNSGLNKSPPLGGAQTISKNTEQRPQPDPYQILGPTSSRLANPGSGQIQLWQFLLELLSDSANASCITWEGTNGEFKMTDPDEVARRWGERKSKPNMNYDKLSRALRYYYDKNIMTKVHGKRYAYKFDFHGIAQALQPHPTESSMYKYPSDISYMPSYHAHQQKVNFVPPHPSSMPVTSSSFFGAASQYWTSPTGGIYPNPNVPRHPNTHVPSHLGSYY
How it was run: (§1)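 Human transcription factors carrying a GST fusion were produced in yeast, bound to glutathione beads, tagged with DNA barcodes and pooled together with a tag-only sample. Each pool was held with 200 nmole of a random double-stranded 16-mer DNA library in Tris/NaCl/DTT/glycerol buffer for 30 min at room temperature, then washed, crosslinked in 0.1% formaldehyde, proximity-ligated with BsaI/T4 ligase (1 h, 37 °C), PCR-amplified and sequenced on an Illumina NextSeq500. Binding signal is the read frequency of each hexamer for a given factor divided by its frequency in the tag-only sample.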

ELK1 = molecular target: T2, ELK1 (Homo sapiens, UniProt P19419 1-428)
T2 sequence: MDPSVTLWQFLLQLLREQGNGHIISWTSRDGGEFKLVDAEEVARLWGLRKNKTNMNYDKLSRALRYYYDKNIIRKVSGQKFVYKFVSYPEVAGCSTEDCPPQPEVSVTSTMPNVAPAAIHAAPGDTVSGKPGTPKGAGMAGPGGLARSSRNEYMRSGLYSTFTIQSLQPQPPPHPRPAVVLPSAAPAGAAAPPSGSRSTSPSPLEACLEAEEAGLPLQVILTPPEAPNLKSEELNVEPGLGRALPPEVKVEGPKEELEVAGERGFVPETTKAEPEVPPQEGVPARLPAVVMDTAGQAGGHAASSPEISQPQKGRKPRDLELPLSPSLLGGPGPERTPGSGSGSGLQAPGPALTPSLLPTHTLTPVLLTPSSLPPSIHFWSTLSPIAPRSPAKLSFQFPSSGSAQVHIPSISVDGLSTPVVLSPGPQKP
How it was run: as §1

GABPA = molecular target: T3, GABPA (Homo sapiens, UniProt Q06546 1-454)
T3 sequence: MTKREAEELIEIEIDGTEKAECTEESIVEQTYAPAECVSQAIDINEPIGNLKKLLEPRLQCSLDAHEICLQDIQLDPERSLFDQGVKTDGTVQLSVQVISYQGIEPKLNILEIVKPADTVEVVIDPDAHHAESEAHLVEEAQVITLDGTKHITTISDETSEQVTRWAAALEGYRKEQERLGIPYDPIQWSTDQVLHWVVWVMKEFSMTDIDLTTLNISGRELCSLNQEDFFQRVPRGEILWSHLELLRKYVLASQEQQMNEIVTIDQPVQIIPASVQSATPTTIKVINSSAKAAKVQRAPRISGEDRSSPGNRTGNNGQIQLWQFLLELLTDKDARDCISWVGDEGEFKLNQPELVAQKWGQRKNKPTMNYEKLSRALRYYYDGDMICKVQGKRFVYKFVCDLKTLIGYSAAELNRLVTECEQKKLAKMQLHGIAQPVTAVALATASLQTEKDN
How it was run: as §1

ERG = molecular target: T4, ERG (Homo sapiens, UniProt P11308 1-479)
T4 sequence: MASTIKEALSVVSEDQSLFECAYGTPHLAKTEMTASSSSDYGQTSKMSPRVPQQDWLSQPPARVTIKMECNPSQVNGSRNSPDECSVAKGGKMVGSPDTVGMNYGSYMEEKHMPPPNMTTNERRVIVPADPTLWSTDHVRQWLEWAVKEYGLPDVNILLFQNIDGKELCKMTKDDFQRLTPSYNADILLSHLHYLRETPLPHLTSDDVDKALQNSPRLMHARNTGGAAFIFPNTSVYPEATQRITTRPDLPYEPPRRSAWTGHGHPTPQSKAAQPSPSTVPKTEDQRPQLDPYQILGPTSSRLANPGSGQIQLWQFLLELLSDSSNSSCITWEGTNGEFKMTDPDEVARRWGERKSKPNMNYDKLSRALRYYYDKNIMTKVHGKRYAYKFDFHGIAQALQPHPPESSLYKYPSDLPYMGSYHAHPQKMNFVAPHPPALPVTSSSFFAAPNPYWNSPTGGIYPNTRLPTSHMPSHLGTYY
How it was run: as §1

ELF1 = ELF1 (Homo sapiens, UniProt P32519 1-619)
ELF1, sequence (P32519 whole entry): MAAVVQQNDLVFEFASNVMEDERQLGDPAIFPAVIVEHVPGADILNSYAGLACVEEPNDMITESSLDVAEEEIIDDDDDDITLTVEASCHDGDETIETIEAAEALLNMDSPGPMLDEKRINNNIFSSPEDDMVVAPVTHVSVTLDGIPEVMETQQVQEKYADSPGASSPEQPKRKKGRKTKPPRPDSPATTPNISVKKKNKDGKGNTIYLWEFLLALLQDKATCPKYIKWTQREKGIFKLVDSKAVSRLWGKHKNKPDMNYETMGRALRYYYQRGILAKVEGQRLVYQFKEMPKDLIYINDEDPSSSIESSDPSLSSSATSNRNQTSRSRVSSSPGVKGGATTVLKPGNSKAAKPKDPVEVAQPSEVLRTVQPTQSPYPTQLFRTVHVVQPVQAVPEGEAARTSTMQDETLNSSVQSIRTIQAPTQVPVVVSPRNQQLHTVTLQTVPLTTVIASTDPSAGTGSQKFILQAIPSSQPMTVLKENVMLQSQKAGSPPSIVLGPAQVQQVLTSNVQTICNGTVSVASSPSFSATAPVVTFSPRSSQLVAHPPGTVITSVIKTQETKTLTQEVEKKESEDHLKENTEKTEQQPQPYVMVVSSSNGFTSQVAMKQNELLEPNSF
How it was run: as §1

EHF = molecular target: T5, EHF (Homo sapiens, UniProt Q9NZC4 1-300)
T5 sequence: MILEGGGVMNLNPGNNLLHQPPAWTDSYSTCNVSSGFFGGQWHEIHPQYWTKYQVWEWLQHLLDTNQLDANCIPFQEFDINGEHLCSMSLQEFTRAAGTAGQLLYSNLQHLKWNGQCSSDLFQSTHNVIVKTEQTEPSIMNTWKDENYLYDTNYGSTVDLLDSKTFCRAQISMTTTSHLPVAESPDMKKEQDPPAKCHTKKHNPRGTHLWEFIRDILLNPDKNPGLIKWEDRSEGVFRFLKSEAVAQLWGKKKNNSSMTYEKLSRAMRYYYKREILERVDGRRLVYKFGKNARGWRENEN
How it was run: as §1

SPI1 = SPI1 (Homo sapiens, UniProt P17947 1-270)
How it was run: as §1

SPIB = SPIB (Homo sapiens, UniProt Q01892 1-262)
SPIB, sequence (Q01892 whole entry): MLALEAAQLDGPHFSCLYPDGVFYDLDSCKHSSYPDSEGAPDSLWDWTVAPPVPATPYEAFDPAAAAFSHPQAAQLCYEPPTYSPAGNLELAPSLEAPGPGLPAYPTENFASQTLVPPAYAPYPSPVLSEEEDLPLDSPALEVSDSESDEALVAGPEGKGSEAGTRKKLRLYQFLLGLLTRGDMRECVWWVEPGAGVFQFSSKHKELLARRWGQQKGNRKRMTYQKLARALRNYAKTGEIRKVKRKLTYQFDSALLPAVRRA
How it was run: as §1

ELK3 = molecular target: T6, ELK3 (Homo sapiens, UniProt P41970 1-407)
T6 sequence: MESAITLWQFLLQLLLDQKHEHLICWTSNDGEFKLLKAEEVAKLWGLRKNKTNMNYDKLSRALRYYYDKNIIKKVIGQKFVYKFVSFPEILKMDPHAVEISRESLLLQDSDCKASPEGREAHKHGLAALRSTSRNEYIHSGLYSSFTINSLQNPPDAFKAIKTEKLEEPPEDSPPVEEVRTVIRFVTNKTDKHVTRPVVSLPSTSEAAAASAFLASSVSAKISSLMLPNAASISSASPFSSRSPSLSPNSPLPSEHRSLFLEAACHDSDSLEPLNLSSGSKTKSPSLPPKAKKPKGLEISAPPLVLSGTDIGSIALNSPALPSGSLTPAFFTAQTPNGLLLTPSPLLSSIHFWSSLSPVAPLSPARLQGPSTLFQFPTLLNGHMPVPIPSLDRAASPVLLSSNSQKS
How it was run: as §1

FEV = molecular target: T7, FEV (Homo sapiens, UniProt Q99581 1-238)
T7 sequence: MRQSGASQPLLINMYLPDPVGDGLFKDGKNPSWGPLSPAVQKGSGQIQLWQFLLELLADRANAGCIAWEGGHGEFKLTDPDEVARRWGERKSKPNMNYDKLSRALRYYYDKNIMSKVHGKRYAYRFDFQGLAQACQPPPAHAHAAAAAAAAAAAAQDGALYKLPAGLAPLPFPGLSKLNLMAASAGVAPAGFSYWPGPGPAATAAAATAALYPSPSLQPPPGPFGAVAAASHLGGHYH
How it was run: as §1

ETV5 = ETV5 (Homo sapiens, UniProt P41161 1-510)
ETV5, sequence (P41161 whole entry): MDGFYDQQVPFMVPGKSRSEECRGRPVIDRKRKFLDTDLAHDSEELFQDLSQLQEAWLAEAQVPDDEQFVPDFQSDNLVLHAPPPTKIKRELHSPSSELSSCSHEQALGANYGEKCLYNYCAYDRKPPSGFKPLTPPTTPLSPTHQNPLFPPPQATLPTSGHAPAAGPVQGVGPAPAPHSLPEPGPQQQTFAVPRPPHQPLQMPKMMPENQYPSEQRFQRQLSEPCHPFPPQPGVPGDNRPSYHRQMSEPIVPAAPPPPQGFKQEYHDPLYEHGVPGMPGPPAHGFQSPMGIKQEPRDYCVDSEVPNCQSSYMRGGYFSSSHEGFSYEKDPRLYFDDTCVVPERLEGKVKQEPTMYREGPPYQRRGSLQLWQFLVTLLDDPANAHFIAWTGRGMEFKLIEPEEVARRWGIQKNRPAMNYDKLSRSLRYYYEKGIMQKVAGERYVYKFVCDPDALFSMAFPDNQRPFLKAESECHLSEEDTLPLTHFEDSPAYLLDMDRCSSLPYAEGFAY
How it was run: as §1

SPIC = molecular target: T8, SPIC (Homo sapiens, UniProt Q8N5J4 1-248)
T8 sequence: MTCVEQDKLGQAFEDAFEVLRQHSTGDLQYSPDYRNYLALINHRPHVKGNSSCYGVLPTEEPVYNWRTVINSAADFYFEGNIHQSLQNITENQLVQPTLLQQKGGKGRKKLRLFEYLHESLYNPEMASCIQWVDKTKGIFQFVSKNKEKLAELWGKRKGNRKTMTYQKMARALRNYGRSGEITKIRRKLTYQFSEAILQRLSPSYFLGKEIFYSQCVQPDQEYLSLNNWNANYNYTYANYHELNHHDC
How it was run: as §1

ELF4 = ELF4 (Homo sapiens, UniProt Q99607 1-663)
ELF4, sequence (Q99607 whole entry): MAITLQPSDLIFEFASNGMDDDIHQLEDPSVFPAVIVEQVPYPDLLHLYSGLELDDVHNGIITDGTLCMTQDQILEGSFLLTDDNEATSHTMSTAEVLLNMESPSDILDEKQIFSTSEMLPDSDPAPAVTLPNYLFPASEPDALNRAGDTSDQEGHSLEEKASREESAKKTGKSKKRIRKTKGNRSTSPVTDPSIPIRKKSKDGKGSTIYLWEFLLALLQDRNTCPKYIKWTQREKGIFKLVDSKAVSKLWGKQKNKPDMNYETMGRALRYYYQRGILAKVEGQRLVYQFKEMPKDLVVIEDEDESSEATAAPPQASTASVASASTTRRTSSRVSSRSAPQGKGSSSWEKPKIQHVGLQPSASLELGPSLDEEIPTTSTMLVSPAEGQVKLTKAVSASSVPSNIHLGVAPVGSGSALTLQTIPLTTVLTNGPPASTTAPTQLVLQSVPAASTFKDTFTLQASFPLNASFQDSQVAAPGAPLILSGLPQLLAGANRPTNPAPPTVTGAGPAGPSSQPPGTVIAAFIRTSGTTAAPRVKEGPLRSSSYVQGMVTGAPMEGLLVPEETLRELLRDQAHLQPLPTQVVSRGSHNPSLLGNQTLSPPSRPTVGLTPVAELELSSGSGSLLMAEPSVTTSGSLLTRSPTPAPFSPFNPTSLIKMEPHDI
How it was run: as §1

ELK4 = molecular target: T9, ELK4 (Homo sapiens, UniProt P28324-2 1-405)
T9 sequence: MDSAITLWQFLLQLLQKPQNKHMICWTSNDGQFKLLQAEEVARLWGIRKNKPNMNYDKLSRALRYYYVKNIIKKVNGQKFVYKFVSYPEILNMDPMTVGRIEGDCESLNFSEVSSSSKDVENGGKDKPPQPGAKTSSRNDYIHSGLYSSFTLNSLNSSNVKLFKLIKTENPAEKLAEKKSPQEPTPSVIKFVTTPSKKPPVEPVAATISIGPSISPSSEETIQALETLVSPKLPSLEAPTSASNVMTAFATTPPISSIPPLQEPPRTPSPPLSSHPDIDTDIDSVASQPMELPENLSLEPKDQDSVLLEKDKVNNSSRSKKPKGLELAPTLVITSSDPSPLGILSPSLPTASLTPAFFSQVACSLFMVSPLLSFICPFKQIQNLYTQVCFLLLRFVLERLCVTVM
How it was run: as §1

ETV2 = molecular target: T10, ETV2 (Homo sapiens, UniProt O00321 1-342)
T10 sequence: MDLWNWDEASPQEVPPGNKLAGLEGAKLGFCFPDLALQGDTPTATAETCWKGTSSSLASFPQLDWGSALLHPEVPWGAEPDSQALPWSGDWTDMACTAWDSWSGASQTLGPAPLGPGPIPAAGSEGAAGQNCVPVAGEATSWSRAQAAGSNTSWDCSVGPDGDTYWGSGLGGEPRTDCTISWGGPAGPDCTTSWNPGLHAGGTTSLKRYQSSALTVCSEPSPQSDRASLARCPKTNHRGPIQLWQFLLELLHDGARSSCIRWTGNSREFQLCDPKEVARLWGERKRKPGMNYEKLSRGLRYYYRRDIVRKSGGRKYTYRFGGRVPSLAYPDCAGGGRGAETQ
How it was run: as §1

ETV1 = ETV1 (Homo sapiens, UniProt P50549 1-477)
ETV1, sequence (P50549 whole entry): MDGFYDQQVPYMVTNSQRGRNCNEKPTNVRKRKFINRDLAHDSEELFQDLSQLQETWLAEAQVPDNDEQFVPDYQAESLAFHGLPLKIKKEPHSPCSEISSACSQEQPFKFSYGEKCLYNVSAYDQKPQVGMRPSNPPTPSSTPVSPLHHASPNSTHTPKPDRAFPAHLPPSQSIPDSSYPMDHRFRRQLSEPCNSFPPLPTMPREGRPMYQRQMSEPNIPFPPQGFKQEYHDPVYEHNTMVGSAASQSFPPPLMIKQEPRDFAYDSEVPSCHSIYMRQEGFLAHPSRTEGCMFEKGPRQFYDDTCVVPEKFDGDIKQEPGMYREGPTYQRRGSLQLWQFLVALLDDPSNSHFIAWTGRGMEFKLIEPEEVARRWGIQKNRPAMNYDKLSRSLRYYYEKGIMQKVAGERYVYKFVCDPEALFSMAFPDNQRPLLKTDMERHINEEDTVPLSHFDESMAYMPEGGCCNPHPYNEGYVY
How it was run: as §1

| Sequence | binding signal (FLI1) | binding signal (ELK1) | binding signal (GABPA) | binding signal (ERG) | binding signal (ELF1) | binding signal (EHF) | binding signal (SPI1) | binding signal (SPIB) | binding signal (ELK3) | binding signal (FEV) | binding signal (ETV5) | binding signal (SPIC) | binding signal (ELF4) | binding signal (ELK4) | binding signal (ETV2) | binding signal (ETV1) |
| --- | --- | --- | --- | --- | --- | --- | --- | --- | --- | --- | --- | --- | --- | --- | --- | --- |
| GTCCAC | 1.03 fold enrichment (6-mer frequency, TF over GST control) | 1.07 fold enrichment (6-mer frequency, TF over GST control) | 1.11 fold enrichment (6-mer frequency, TF over GST control) | 1.03 fold enrichment (6-mer frequency, TF over GST control) | 1.02 fold enrichment (6-mer frequency, TF over GST control) | 1.12 fold enrichment (6-mer frequency, TF over GST control) | 1.02 fold enrichment (6-mer frequency, TF over GST control) | 1.09 fold enrichment (6-mer frequency, TF over GST control) | 1.04 fold enrichment (6-mer frequency, TF over GST control) | 1.08 fold enrichment (6-mer frequency, TF over GST control) | 1.07 fold enrichment (6-mer frequency, TF over GST control) | 1.05 fold enrichment (6-mer frequency, TF over GST control) | 1.06 fold enrichment (6-mer frequency, TF over GST control) | 1.07 fold enrichment (6-mer frequency, TF over GST control) | 1.14 fold enrichment (6-mer frequency, TF over GST control) |  |
| CGTATG | 1.1 fold enrichment (6-mer frequency, TF over GST control) | 1.1 fold enrichment (6-mer frequency, TF over GST control) | 1.08 fold enrichment (6-mer frequency, TF over GST control) | 1.03 fold enrichment (6-mer frequency, TF over GST control) | 1.1 fold enrichment (6-mer frequency, TF over GST control) | 1.1 fold enrichment (6-mer frequency, TF over GST control) | 1.07 fold enrichment (6-mer frequency, TF over GST control) | 1.09 fold enrichment (6-mer frequency, TF over GST control) | 1.13 fold enrichment (6-mer frequency, TF over GST control) |  | 1.09 fold enrichment (6-mer frequency, TF over GST control) | 1.07 fold enrichment (6-mer frequency, TF over GST control) | 1.04 fold enrichment (6-mer frequency, TF over GST control) | 1 fold enrichment (6-mer frequency, TF over GST control) | 1.09 fold enrichment (6-mer frequency, TF over GST control) | 1.04 fold enrichment (6-mer frequency, TF over GST control) |
